Reference: article PMC7862700, “An all-to-all approach to the identification of sequence-specific readers for epigenetic DNA modifications on cytosine”

Tests used:
Test in all cases: DAPPL (digital affinity profiling via proximity ligation, sequencing); 10 mM Tris-HCl pH 7.5, 50 mM NaCl, 1 mM DTT, 4% glycerol, room temperature, 30 min; GST-TFs on glutathione beads, 16-mer random dsDNA library, 0.1% formaldehyde crosslink after washing; high values mean tight binding
Settings in all cases: protein: recombinant; tags: N-terminal GST; dsDNA, one strand shown
[1] = target: T1, ELK4 (Homo sapiens, UniProt P28324-2 1-405)
T1 sequence: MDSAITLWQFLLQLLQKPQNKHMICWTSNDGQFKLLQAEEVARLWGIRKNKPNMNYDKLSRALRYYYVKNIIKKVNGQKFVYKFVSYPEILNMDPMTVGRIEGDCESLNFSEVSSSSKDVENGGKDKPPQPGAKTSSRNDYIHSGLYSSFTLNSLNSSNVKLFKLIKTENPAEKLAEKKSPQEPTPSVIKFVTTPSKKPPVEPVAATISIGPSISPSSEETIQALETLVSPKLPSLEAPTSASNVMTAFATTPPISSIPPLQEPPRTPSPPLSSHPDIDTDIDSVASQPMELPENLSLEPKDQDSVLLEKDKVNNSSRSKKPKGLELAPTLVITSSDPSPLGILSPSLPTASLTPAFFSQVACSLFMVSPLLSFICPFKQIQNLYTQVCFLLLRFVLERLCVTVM
In short: (§1)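 Beads coated with glutathione captured GST-fused human transcription factors that had been expressed in yeast, and the factors were then given DNA barcodes and pooled with a tag-only sample. The pools were incubated with 200 nmole of a random double-stranded 16-mer DNA library in Tris/NaCl/DTT/glycerol buffer for 30 min at room temperature, washed, crosslinked with 0.1% formaldehyde and proximity-ligated with BsaI/T4 ligase at 37 °C for 1 h. PCR amplification and Illumina NextSeq500 sequencing came last. Binding signal is each hexamer's read frequency for a factor divided by its frequency for the tag-only sample.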

[2] = target: T2, ELF3 (Homo sapiens, UniProt P78545 1-371)
T2 sequence: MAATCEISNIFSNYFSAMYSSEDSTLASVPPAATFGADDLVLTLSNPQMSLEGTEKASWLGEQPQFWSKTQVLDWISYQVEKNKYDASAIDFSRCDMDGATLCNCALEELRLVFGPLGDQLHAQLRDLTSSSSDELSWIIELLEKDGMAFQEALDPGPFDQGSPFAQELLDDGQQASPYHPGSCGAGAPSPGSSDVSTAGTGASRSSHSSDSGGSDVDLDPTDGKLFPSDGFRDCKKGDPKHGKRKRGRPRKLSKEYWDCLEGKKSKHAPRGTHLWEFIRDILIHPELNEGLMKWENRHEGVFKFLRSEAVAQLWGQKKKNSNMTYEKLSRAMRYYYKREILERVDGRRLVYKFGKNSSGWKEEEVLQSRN
In short: as §1

[3] = target: ETV1 (Homo sapiens, UniProt P50549 1-477)
In short: as §1

[4] = target: T3, ERF (Homo sapiens, UniProt P50548 1-548)
T3 sequence: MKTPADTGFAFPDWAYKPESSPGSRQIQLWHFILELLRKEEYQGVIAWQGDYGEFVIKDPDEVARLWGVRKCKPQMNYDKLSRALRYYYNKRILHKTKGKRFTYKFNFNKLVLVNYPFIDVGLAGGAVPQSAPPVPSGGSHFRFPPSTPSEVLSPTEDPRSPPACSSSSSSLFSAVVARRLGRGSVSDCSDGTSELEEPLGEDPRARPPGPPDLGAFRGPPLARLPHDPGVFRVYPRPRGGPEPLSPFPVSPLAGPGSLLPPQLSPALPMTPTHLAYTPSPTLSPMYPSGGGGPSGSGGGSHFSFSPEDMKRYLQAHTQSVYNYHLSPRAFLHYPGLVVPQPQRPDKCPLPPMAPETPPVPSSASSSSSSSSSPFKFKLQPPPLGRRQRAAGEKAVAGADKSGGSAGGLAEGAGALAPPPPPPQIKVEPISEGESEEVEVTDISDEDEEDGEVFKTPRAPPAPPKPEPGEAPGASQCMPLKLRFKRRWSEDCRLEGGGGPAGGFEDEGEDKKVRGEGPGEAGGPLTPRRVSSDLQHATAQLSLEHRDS
In short: as §1

[5] = target: T4, ETV3L (Homo sapiens, UniProt Q6ZN32 1-361)
T4 sequence: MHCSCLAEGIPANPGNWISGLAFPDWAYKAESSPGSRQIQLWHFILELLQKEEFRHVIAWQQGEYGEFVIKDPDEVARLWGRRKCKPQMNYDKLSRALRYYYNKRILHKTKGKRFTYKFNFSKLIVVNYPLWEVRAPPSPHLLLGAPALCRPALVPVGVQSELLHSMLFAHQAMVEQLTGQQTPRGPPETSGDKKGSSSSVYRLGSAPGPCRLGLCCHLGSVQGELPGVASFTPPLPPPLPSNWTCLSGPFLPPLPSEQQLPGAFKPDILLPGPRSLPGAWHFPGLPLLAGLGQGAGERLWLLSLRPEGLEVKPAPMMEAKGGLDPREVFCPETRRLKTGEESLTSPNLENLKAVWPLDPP
In short: as §1

[6] = target: T5, ETS2 (Homo sapiens, UniProt P15036 1-469)
T5 sequence: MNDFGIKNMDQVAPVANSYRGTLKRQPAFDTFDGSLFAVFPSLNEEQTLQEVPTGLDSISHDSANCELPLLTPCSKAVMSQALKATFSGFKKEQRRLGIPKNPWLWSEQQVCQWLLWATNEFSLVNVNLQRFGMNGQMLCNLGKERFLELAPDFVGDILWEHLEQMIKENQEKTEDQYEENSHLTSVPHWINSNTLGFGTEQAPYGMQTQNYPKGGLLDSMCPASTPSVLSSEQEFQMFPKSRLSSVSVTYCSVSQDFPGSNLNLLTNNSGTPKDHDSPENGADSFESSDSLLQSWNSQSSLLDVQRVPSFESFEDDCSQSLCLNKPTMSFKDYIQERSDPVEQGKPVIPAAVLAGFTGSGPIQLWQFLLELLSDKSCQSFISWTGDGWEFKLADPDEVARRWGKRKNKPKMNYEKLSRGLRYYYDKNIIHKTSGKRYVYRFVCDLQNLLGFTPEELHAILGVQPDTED
In short: as §1

[7] = target: T6, SPDEF (Homo sapiens, UniProt O95238 1-335)
T6 sequence: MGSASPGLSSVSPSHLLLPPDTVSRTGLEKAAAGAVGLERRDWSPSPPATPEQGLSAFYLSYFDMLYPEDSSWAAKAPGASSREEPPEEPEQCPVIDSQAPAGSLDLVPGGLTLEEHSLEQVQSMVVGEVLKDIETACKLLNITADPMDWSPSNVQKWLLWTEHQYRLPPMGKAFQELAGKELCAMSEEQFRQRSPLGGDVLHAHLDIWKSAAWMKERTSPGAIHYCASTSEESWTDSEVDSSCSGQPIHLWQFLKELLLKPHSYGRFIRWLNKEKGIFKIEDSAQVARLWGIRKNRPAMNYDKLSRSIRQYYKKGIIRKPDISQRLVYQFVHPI
In short: as §1

[8] = target: T7, ETV7 (Homo sapiens, UniProt Q9Y603 1-341)
T7 sequence: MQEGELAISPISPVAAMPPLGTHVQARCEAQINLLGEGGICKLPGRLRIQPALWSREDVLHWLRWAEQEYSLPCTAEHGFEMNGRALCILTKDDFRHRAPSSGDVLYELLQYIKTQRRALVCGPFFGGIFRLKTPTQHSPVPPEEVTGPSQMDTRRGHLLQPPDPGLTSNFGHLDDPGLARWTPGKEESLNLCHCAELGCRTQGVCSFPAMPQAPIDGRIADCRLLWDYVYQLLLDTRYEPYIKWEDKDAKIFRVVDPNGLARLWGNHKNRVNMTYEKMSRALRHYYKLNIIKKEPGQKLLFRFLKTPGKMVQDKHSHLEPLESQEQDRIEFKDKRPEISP
In short: as §1

[9] = target: T8, ETV3 (Homo sapiens, UniProt P41162-2 1-143)
T8 sequence: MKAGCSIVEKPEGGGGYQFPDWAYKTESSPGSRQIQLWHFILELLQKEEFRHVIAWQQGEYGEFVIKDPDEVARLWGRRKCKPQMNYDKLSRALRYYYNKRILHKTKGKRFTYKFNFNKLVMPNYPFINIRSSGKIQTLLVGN
In short: as §1

[10] = target: ETV6 (Homo sapiens, UniProt P41212 1-452)
In short: as §1

Sequence of ETV1 (P50549 whole entry): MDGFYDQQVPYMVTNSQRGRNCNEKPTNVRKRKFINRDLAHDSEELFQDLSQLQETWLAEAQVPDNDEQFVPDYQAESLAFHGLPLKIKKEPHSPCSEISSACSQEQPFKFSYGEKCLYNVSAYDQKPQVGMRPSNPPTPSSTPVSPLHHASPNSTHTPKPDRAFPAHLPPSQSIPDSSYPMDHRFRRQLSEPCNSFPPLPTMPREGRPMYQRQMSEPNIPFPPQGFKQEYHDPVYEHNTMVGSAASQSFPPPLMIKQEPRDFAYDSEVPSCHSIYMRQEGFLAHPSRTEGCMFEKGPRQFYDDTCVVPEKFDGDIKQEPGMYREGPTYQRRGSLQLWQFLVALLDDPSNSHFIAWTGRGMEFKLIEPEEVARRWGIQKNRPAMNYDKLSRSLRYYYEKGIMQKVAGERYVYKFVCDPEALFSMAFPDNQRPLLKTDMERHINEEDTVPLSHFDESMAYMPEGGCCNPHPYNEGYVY
Sequence of ETV6 (P41212 whole entry): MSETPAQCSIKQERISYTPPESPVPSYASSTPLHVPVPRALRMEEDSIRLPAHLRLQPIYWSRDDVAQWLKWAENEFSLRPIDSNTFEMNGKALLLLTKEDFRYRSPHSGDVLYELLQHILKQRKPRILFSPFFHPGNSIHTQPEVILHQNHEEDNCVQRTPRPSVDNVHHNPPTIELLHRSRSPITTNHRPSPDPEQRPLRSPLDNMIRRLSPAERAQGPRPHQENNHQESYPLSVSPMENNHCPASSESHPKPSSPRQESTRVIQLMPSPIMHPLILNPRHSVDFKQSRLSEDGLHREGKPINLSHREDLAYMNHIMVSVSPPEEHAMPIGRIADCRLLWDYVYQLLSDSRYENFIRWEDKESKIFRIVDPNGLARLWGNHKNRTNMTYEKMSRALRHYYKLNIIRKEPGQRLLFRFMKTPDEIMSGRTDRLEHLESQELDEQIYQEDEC

Q: Which results are given for TGATTA?
A: binding signal [1]: 1.16 fold enrichment (6-mer frequency, TF over GST control); binding signal [2]: 1.18 fold enrichment (6-mer frequency, TF over GST control); binding signal [3]: 1.09 fold enrichment (6-mer frequency, TF over GST control); binding signal [4]: 1.16 fold enrichment (6-mer frequency, TF over GST control); binding signal [5]: 1.07 fold enrichment (6-mer frequency, TF over GST control); binding signal [6]: 1.03 fold enrichment (6-mer frequency, TF over GST control); binding signal [7]: 1.01 fold enrichment (6-mer frequency, TF over GST control); binding signal [8]: 1.05 fold enrichment (6-mer frequency, TF over GST control); binding signal [9]: 1.08 fold enrichment (6-mer frequency, TF over GST control); binding signal [10]: 1.06 fold enrichment (6-mer frequency, TF over GST control)
